# Reference: the OligoGym collection
# Biological target: AIG1
# Experiment: pooled miR-30 sensor sort-seq; sequence = guide strand
# Conditions: shRNA
row,Sequence,sensor-assay potency score (higher = more potent)
1,TTCTTTAACACACAGTGAGGGT,-0.962
2,TTGGAAACAACTGTATTCTATG,-0.738
3,ATAAAGGGCAGAACCGTCGTGT,0.238
4,TTTGGAAACAACTGTATTCTAT,-0.0597
5,TAGTTACACAGGATAGAGCAGT,-0.722

# Biological target: AK1
# Experiment: as above
# Conditions: shRNA
row,Sequence,sensor-assay potency score (higher = more potent)
1,TACAGCAGCAGTGTGGGCTGTC,0.332
2,TCGCTCAAACTCTTCTCCTTGC,-0.418
3,TTTGGAAGTATTGACTTTGGCC,-0.356
4,TTGACCTTGCGCACAATGCCAC,-0.47
5,TTCTCCTTGCTGCACCTCCCGC,-1.57
6,TGCGTCCACATACAGCAGCAGT,-1.67
7,TCCACATACAGCAGCAGTGTGG,-1.37
8,TTGACTTTGGCCACCATGGCAT,-0.482
9,TACTTCTGCACGATCTTCTCAC,0.346
10,ATTGTCGTCCACACGCCCGCTG,-0.347
11,ATGATTTCCGACAGCTTCTTGC,-1.06
12,TTGTCGTCCACACGCCCGCTGG,-1.2
13,TTGATGGTCTCCTCATTGTCGT,-0.675
14,TGATGGTCTCCTCATTGTCGTC,-1.72
15,TCCAACACTGTCTCCAGTGGAA,-1.08
16,TAATAGGTCTCCAGCCGCTTTT,-1.38
17,TTGTAATAGGTCTCCAGCCGCT,-0.883
18,TTTGATGGTCTCCTCATTGTCG,-0.362
19,TAGCCATCAATCAGGAAGCCTT,-0.92
20,TTTCCGACAGCTTCTTGCCCCT,-0.367
21,TGTCTCCAGTGGAACCAGCTGC,-0.761
22,TGCACGATCTTCTCACACTGGG,-0.837
23,TGTAATAGGTCTCCAGCCGCTT,-0.437
24,TCATTGTCGTCCACACGCCCGC,-0.841

# Biological target: AKR1A1
# Experiment: as above
# Conditions: shRNA
row,Sequence,sensor-assay potency score (higher = more potent)
1,TTAACAGCTGCTTTTACCTGAC,-0.112
2,TTGATGTTCTGAAGGATTCGAG,-0.236
3,TTAGCTGCTTCATCTCTTCTGG,-0.107
4,TTGGATGTCACAAACAGCTCCT,0.145
5,TGTCACAAACAGCTCCTCCCGA,-0.337
6,TAAAGGTGAAGTCAAACACCTT,-1.29
7,TAAGGGCATACTTAACAGCTGC,-0.729
8,TATAGTCCCATCAGCATTCTTG,-0.715
9,TAGTGGGTGGAGTCGTAGCATA,-1.36
10,TACCTGACCAGGCTCACTCTTC,-0.753
